# Columns and labels:
# Test in all cases: DAPPL (digital affinity profiling via proximity ligation, sequencing); 10 mM Tris-HCl pH 7.5, 50 mM NaCl, 1 mM DTT, 4% glycerol, room temperature, 30 min; GST-TFs on glutathione beads, 16-mer random dsDNA library, 0.1% formaldehyde crosslink after washing; high values mean tight binding
# FLI1 = target: T1, FLI1 (Homo sapiens, UniProt Q01543 1-452); conditions: protein: recombinant; tags: N-terminal GST; dsDNA, one strand shown
# T1 sequence: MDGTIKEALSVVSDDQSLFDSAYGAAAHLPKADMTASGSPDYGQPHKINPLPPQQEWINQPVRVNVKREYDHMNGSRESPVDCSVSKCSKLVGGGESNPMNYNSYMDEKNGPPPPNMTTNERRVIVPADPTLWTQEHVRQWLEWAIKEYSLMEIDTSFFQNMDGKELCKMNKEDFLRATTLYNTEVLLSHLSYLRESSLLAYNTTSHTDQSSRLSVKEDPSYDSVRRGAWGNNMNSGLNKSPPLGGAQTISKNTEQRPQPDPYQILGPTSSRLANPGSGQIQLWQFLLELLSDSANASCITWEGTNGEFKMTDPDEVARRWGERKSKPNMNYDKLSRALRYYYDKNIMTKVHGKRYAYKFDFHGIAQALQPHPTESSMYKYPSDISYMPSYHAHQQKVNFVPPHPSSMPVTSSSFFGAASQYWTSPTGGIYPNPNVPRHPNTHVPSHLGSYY
# Outline: (§1)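 Pools were built from human transcription factors expressed in yeast as GST fusions, captured on glutathione beads and DNA-barcoded, along with a tag-only sample. Incubation with 200 nmole of a 16-mer random double-stranded DNA library lasted 30 min at room temperature in Tris/NaCl/DTT/glycerol buffer, and was followed by washing, 0.1% formaldehyde crosslinking, proximity ligation, PCR amplification and Illumina NextSeq500 sequencing. Binding signal is the quotient of each hexamer's read frequency for a factor and its frequency for the tag-only sample.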
# ELK1 = target: T2, ELK1 (Homo sapiens, UniProt P19419 1-428); conditions: protein: recombinant; tags: N-terminal GST; dsDNA, one strand shown
# T2 sequence: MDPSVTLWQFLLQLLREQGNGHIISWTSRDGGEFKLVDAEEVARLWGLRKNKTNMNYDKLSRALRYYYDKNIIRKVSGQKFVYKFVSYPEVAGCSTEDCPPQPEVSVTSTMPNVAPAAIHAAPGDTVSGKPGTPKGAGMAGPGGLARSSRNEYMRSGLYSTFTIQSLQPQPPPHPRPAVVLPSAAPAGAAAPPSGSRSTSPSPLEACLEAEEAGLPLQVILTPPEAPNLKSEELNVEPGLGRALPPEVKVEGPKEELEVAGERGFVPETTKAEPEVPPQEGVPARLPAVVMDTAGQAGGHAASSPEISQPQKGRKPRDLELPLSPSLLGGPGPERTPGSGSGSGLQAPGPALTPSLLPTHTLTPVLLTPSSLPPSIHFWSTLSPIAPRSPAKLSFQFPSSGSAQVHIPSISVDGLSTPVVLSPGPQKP
# Outline: as §1
# GABPA = target: T3, GABPA (Homo sapiens, UniProt Q06546 1-454); conditions: protein: recombinant; tags: N-terminal GST; dsDNA, one strand shown
# T3 sequence: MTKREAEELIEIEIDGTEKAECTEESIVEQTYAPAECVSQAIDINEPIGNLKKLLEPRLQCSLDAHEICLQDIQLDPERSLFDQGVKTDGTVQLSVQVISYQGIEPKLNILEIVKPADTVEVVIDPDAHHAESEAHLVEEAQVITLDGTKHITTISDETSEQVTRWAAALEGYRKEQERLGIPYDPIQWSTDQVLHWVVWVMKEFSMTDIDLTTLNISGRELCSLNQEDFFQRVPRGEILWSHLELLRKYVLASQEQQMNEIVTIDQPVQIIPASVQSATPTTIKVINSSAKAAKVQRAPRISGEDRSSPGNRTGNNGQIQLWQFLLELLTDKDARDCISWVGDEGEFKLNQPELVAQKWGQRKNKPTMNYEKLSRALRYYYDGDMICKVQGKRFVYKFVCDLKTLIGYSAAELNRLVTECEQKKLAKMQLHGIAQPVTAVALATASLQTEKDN
# Outline: as §1
# ERG = target: T4, ERG (Homo sapiens, UniProt P11308 1-479); conditions: protein: recombinant; tags: N-terminal GST; dsDNA, one strand shown
# T4 sequence: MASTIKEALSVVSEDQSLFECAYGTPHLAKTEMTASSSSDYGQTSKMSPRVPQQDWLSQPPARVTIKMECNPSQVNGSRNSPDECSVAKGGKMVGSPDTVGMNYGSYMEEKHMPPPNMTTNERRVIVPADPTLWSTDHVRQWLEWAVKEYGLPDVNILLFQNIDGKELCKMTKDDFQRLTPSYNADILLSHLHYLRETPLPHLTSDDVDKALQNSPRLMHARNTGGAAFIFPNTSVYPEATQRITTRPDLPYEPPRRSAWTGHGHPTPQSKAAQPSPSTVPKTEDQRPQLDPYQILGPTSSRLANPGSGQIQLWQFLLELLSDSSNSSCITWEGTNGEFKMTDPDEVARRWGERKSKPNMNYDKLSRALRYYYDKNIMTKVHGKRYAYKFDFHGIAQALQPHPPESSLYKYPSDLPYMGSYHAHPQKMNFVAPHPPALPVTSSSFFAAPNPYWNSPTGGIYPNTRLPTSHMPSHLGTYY
# Outline: as §1
# ELF1 = ELF1 (Homo sapiens, UniProt P32519 1-619); conditions: protein: recombinant; tags: N-terminal GST; dsDNA, one strand shown
# Chain of ELF1 (P32519 whole entry): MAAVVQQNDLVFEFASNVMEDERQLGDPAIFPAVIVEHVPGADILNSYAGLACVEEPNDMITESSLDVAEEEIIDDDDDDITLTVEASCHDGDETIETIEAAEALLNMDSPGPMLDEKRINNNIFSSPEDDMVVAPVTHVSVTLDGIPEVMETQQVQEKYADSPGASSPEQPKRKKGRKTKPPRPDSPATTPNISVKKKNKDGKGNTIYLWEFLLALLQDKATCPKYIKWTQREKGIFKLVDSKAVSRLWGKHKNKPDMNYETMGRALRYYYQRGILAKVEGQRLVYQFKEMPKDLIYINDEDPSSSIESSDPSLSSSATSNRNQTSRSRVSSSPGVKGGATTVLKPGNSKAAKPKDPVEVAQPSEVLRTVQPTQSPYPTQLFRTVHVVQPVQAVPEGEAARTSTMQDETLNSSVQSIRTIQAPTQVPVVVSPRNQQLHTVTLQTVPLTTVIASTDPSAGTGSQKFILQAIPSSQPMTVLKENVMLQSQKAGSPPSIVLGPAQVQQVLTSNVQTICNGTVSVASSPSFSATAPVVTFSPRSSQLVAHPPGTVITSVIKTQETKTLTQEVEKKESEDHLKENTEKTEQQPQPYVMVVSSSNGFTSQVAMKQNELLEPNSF
# Outline: as §1
# EHF = target: T5, EHF (Homo sapiens, UniProt Q9NZC4 1-300); conditions: protein: recombinant; tags: N-terminal GST; dsDNA, one strand shown
# T5 sequence: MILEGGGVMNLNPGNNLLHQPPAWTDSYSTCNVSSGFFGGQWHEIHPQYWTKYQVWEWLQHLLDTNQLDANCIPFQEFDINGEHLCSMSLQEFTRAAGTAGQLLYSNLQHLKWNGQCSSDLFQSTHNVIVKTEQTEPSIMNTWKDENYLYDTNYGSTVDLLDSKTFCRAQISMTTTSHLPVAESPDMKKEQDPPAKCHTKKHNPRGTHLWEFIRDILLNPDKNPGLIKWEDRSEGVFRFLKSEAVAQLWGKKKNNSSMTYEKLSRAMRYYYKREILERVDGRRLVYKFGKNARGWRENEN
# Outline: as §1
# SPI1 = SPI1 (Homo sapiens, UniProt P17947 1-270); conditions: protein: recombinant; tags: N-terminal GST; dsDNA, one strand shown
# Outline: as §1
# SPIB = SPIB (Homo sapiens, UniProt Q01892 1-262); conditions: protein: recombinant; tags: N-terminal GST; dsDNA, one strand shown
# Chain of SPIB (Q01892 whole entry): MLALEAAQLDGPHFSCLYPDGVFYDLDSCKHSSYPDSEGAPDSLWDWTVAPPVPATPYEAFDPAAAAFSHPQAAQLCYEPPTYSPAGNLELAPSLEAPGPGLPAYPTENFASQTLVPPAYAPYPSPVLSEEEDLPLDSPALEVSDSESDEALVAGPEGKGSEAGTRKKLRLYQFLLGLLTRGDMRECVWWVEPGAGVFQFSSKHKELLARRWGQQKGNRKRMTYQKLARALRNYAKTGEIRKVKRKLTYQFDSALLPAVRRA
# Outline: as §1
# ELK3 = target: T6, ELK3 (Homo sapiens, UniProt P41970 1-407); conditions: protein: recombinant; tags: N-terminal GST; dsDNA, one strand shown
# T6 sequence: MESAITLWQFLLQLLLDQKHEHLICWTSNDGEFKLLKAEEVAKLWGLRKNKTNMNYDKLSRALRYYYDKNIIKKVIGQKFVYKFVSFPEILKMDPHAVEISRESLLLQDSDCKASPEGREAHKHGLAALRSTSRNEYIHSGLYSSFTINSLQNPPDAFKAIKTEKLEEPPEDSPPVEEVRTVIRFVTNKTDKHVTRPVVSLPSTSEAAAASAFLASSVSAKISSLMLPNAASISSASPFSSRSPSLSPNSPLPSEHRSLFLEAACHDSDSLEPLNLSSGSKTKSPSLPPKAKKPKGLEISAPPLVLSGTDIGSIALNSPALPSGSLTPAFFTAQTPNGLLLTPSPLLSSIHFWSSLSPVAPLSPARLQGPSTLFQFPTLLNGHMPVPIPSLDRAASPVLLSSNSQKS
# Outline: as §1
# FEV = target: T7, FEV (Homo sapiens, UniProt Q99581 1-238); conditions: protein: recombinant; tags: N-terminal GST; dsDNA, one strand shown
# T7 sequence: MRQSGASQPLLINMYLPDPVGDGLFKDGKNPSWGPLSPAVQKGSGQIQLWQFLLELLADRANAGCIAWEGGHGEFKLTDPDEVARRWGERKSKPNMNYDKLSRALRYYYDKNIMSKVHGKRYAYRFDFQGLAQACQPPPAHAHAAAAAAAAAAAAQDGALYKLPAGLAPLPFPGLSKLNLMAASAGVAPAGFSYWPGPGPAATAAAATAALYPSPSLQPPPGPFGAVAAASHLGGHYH
# Outline: as §1
# ETV5 = ETV5 (Homo sapiens, UniProt P41161 1-510); conditions: protein: recombinant; tags: N-terminal GST; dsDNA, one strand shown
# Chain of ETV5 (P41161 whole entry): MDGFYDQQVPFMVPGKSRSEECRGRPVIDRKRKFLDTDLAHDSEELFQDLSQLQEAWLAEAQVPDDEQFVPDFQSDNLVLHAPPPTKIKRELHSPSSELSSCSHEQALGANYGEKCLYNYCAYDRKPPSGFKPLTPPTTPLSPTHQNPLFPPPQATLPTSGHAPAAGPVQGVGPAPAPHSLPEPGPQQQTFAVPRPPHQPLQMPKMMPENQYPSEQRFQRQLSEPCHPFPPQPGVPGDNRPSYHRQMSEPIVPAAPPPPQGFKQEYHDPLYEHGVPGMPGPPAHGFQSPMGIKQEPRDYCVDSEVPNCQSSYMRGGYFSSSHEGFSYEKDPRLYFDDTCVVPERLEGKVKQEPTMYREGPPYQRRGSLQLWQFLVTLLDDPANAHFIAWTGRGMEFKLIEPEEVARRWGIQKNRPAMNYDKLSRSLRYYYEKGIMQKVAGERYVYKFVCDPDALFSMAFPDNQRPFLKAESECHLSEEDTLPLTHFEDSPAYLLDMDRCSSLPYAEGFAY
# Outline: as §1
# HSF1 = HSF1 (Homo sapiens, UniProt Q00613 1-529); conditions: protein: recombinant; tags: N-terminal GST; chain copies: 3; dsDNA, one strand shown
# Chain of HSF1 (Q00613 whole entry): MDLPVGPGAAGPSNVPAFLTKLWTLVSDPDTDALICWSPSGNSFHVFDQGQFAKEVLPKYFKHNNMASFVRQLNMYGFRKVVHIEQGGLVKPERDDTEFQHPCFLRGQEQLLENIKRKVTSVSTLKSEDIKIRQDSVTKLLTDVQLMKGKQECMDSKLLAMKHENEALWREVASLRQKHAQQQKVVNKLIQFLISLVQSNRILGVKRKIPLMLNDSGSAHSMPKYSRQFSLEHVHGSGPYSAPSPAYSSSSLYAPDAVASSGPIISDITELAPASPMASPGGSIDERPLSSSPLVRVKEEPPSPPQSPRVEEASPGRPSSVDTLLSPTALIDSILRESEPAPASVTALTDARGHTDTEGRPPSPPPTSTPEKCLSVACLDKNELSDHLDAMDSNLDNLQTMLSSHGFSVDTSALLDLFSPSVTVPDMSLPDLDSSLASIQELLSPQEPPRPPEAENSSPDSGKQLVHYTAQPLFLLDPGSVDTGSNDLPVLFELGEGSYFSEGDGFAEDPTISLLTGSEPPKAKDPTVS
# Outline: as §1
# SPIC = target: T8, SPIC (Homo sapiens, UniProt Q8N5J4 1-248); conditions: protein: recombinant; tags: N-terminal GST; dsDNA, one strand shown
# T8 sequence: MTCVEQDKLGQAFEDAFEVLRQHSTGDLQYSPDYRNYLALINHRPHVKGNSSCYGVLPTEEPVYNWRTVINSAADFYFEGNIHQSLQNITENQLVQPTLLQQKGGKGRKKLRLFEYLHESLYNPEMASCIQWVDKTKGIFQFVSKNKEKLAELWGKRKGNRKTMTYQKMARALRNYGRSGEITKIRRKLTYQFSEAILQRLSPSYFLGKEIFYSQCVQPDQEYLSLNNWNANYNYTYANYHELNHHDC
# Outline: as §1
# ELF4 = ELF4 (Homo sapiens, UniProt Q99607 1-663); conditions: protein: recombinant; tags: N-terminal GST; dsDNA, one strand shown
# Chain of ELF4 (Q99607 whole entry): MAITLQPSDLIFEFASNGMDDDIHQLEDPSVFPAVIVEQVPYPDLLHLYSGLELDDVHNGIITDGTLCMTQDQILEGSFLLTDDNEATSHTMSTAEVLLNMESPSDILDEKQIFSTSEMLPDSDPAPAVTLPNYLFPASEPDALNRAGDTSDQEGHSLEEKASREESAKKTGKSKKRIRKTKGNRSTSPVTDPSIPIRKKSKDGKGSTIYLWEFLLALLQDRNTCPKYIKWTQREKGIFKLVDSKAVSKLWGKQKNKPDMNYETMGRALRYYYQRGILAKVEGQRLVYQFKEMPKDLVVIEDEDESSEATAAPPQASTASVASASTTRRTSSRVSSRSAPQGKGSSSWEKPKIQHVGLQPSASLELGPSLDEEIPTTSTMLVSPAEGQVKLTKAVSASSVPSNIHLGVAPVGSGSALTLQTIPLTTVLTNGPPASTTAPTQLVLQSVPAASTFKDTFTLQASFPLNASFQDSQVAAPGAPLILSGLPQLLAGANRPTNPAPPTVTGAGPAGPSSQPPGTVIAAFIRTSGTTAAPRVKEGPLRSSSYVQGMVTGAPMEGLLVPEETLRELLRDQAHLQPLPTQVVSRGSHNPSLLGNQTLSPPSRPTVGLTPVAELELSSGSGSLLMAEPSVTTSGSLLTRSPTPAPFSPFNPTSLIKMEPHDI
# Outline: as §1
# ELK4 = target: T9, ELK4 (Homo sapiens, UniProt P28324-2 1-405); conditions: protein: recombinant; tags: N-terminal GST; dsDNA, one strand shown
# T9 sequence: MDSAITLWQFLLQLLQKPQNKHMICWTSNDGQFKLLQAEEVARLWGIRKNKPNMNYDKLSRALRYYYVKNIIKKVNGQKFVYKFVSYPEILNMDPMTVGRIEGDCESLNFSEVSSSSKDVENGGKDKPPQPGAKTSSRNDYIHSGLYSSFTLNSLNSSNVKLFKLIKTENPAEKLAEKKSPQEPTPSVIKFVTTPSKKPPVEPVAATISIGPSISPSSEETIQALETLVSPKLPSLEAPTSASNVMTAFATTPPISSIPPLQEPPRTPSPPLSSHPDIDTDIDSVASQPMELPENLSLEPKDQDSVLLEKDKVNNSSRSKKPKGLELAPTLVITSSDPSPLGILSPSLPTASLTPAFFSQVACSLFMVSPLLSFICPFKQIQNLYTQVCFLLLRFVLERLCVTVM
# Outline: as §1
# ETV2 = target: T10, ETV2 (Homo sapiens, UniProt O00321 1-342); conditions: protein: recombinant; tags: N-terminal GST; dsDNA, one strand shown
# T10 sequence: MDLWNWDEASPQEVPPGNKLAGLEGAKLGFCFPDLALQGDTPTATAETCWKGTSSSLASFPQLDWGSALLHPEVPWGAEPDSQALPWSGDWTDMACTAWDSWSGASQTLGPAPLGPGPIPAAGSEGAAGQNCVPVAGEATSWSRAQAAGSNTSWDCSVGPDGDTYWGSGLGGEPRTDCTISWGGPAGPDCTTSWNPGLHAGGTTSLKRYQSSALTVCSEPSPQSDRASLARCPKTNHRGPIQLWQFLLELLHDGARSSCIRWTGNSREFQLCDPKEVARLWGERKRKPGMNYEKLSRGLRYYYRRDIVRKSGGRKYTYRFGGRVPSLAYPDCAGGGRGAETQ
# Outline: as §1
# ELF3 = target: T11, ELF3 (Homo sapiens, UniProt P78545 1-371); conditions: protein: recombinant; tags: N-terminal GST; dsDNA, one strand shown
# T11 sequence: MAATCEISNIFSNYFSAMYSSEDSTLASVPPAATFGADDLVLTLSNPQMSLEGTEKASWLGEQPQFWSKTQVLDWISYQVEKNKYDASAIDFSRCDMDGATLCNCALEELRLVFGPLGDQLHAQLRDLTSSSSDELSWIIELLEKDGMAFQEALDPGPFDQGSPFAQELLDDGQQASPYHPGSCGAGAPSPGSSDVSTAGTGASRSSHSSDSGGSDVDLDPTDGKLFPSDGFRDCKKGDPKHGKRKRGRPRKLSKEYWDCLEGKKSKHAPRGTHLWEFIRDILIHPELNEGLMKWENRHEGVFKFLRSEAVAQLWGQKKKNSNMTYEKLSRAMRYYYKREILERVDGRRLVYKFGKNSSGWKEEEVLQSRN
# Outline: as §1
# ETV1 = ETV1 (Homo sapiens, UniProt P50549 1-477); conditions: protein: recombinant; tags: N-terminal GST; dsDNA, one strand shown
# Chain of ETV1 (P50549 whole entry): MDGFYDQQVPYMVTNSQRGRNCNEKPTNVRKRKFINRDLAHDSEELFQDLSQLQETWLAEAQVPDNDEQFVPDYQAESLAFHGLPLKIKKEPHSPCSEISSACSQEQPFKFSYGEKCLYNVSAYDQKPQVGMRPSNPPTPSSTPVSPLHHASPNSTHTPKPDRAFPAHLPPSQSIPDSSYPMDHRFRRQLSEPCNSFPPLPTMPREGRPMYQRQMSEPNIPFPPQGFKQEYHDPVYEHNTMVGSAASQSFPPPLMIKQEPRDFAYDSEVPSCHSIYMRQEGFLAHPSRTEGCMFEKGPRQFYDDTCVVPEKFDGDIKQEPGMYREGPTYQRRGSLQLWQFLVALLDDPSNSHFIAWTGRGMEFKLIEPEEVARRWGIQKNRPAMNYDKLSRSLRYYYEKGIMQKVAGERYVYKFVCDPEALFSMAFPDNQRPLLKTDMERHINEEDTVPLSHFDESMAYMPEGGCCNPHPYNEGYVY
# Outline: as §1
sequence,measurement,setting,value
TGCTAC,binding signal,FLI1,"1.35 fold enrichment (6-mer frequency, TF over GST control)"
same,binding signal,ELK1,"1.26 fold enrichment (6-mer frequency, TF over GST control)"
same,binding signal,GABPA,"1.24 fold enrichment (6-mer frequency, TF over GST control)"
same,binding signal,ERG,"1.27 fold enrichment (6-mer frequency, TF over GST control)"
same,binding signal,ELF1,"1.25 fold enrichment (6-mer frequency, TF over GST control)"
same,binding signal,EHF,"1.23 fold enrichment (6-mer frequency, TF over GST control)"
same,binding signal,SPI1,"1.29 fold enrichment (6-mer frequency, TF over GST control)"
same,binding signal,SPIB,"1.25 fold enrichment (6-mer frequency, TF over GST control)"
same,binding signal,ELK3,"1.26 fold enrichment (6-mer frequency, TF over GST control)"
same,binding signal,FEV,"1.36 fold enrichment (6-mer frequency, TF over GST control)"
same,binding signal,ETV5,"1.25 fold enrichment (6-mer frequency, TF over GST control)"
same,binding signal,HSF1,"1.03 fold enrichment (6-mer frequency, TF over GST control)"
same,binding signal,SPIC,"1.41 fold enrichment (6-mer frequency, TF over GST control)"
same,binding signal,ELF4,"1.23 fold enrichment (6-mer frequency, TF over GST control)"
same,binding signal,ELK4,"1.4 fold enrichment (6-mer frequency, TF over GST control)"
same,binding signal,ETV2,"1.24 fold enrichment (6-mer frequency, TF over GST control)"
same,binding signal,ELF3,"1.25 fold enrichment (6-mer frequency, TF over GST control)"
same,binding signal,ETV1,"1.42 fold enrichment (6-mer frequency, TF over GST control)"

# Reference: publication PMC7862700, “An all-to-all approach to the identification of sequence-specific readers for epigenetic DNA modifications on cytosine”
